Results published in PubChem BioAssay AID504444 (National Center for Advancing Translational Sciences (NCATS), 2011).
In all, about 360,000 compounds went through this assay and about 7,500 (2.1%) were called active. Roughly 20% stayed inconclusive and do not appear here. The list comes from a sample in which actives are over-represented; it also holds similar structures and randomly drawn compounds. Values without a mark were called inactive. Calls come from the whole dose curve; as a rule, active = well fitted inhibition curve with a large enough effect; inconclusive = small, poorly fitted or top-dose-only effect, or effect the other way; inactive = flat fitted curve, though single readings scatter.

Test: Nrf2 qHTS screen for inhibitors; note: nearly all actives have a fitted effect of over 60% in size
Details: A549 ARE-Fluc reporter, luciferase luminescence, 18-24 h; series mostly up to 46 µM; activity change, negative = inhibition: at the top concentration
Description: NIH Molecular Libraries Probe Production Network [MLPCN]
NIH Chemical Genomics Center [NCGC]
Assay Provider: Shyam Biswal, Johns Hopkins University
Nrf2 is a transcription factor that maintains cellular redox homoestasis and protects cells from xenobiotics. Nrf2 binds to the antioxidant response element (ARE) to induce gene expression of a broad spectrum of genes that encode for antioxidants. […] Finding a small molecule that act as an inhibitor of Nrf2 function would represent a novel therapeutic target that could lead to improvement in survival of patients undergoing chemo- and/or radio- therapy.
This is the Nrf2 activity measured in the luminescent read.
1. Shibata, T., et al., Genetic Alteration of Keap1 Confers Constitutive Nrf2 Activation and Resistance to Chemotherapy in Gallbladder Cancer. Gastroenterology, 2008.
2. Sjoblom, T., et al., The consensus coding sequences of human breast and colorectal cancers. Science, 2006. 314(5797): p. 268-74.
NCGC Assay Protocol Summary:
A concentration-response assay was performed with A549 ARE_Fluc cells which are suspended in 5% FBS OPTI-MEM. Five uL were dispensed into 1536-well white TC-treated plate using the Kalypsys dispenser to achieve a density of 5000 cells/well in all columns except column 1. The plate is incubated at 37deg C at 5% CO2 for 2 hours before 23 nL of compounds are added with the Kalypsys pin tool equipped with a 1,536-pin array containing 10-nL slotted pins (FP1S10, 0.457-mm diameter, 50.8 mm long; V&P Scientific). The control compounds Budesonide and Staurosporine are both added at a concentration of 2mM and Budesonide is also added as a 1:10 titration, starting at 200uM, to achieve dose-response. After an 18-24 hour incubation at 37deg C at 5% CO2, 5ul of medium is added to column 1. Afterwards 1ul of 5x of CellTiter-Fluor (Promega) is added to every well. The plate is then incubated at 37deg C at 5% CO2 for 30 minutes before they are read on the ViewLux (Perkin Elmer) for a fluorescent read Ex=405(10)/Em=525(10) for a 3 second exposure, 2x binning, and high gain. Then 3 uL of 3x BugLite is dispensed into all wells and the plate is incubated at ambient room temperature for 15 minutes. Afterwards another ViewLux read is performed using the clear filter to get a luminescent read with the settings of 40 second exposure, 2x binning, and high gain. Cytotoxicity is assessed through the first fluorescent read and then biochemical activity against Nrf2 is measured in the luminescent read.
% is set by controls: 0 for no effect and ±100 for the full control effect; potency is the fitted concentration of half-maximal effect.

| SMILES | activity change, negative = inhibition [%] | Potency |
| --- | --- | --- |
| C[C@]12CCC3C(CC[C@H]4C[C@@H](O)CC[C@]34C)C1C[C@@H](O)[C@H]2O (stereo not given in full) | -26.4 |  |
| CCC(C)(O)C(=O)OC1C(=O)OC2CC3C(C)=CC(=O)C(O)C3(C)C3C4(O)OCC23C1C(C)C4O (stereo not given) |  | 0.58 µM (active) |
| Cn1cc(/C=C/c2nc3ccccc3c(=O)n2-c2ccccc2)c2ccccc21 | -22.8 |  |
| c1ccc(CCN2CCC3(CC2)OCCO3)cc1 | 1.07 |  |
| O=c1[nH]c(=O)n(CCc2ccc(F)cc2)c(O)c1/C=N/N1CCCCC1 | -3.29 |  |
| CCC1(CC(C)c2ccccc2)C(=O)NC(=O)NC1=O (stereo not given) | -20.9 |  |
| COc1cc(Cn2c(N)c(C(=O)NCc3ccco3)c3nc4ccccc4nc32)cc(OC)c1OC | -29.4 |  |
| CNCC(O)c1cc(F)c(OCc2ccccc2)c(OCc2ccccc2)c1F (stereo not given) | 12.1 |  |
| CCCCC(=O)N/N=C/c1c(O)n(-c2ccccc2)c(=O)[nH]c1=O | 5.34 |  |
| CC12CCC3C(CCC4CC(=O)CCC43C)C1CC(=NO)C2=O (stereo not given) | -13.9 |  |
| CC(=O)c1c(O)n(C2CCCCCC2)c(=O)[nH]c1=O | -21.3 |  |
| C[C@]12CCC3C(CC[C@H]4[C@H](O)[C@H](O)CC[C@]34C)C1CC[C@@H]2O (stereo not given in full) | 2.28 |  |
| COCc1cc(OC(=O)N(C)C)nc(-c2ccc(C)c(Cl)c2)n1 | -1.28 |  |
| CN(C)C(=O)Oc1ccc(NC(=O)N2CCOCC2)cc1 | 3.42 |  |
| C[C@]12CCC3C(CC[C@H]4[C@H](O)[C@H](O)CC[C@]34C)C1CCC2=O (stereo not given in full) | -6.32 |  |
| COP(=O)(NS(=O)(=O)c1ccccc1)OC | 0.416 |  |
| COc1ccc(-c2nn(CCC#N)cc2C(=O)Nc2ccc(C(C)=O)cc2)cc1 | -8.88 |  |
| CN(C)CC1Oc2ccccc2OC1(O)c1ccccc1 (stereo not given) |  | 14.6 µM (active) |
| CC1([N+](=O)[O-])COP(=O)(Nc2ccc(F)cc2)OC1 (stereo not given) | -6.18 |  |
| CCCn1c(C(=O)c2ccccc2OC)nc2ccccc21 | 4.64 |  |
| CCCCCCCCCCCCn1ccc(=N)cc1 |  | 20.6 µM (active) |
| Cc1ccc(N(C)C(=O)Oc2cccc3ccc(C)nc23)cc1 | -14.6 |  |
| C[C@]12CCC3C(CC[C@H]4C[C@@H](O)CC[C@]34C)C1CC[C@@H]2O (stereo not given in full) | -12.6 |  |

| SMILES | activity change, negative = inhibition [%] | Potency |
| --- | --- | --- |
| COc1cccc(CN2CCCC(C(=O)c3ccccc3SC)C2)c1O (stereo not given) | -1.57 |  |
| C[C@]12CCCCC1=CC(=O)C1C2CC[C@@]2(C)C1C[C@@H](F)[C@@H]2O (stereo not given in full) | -20 |  |
| CCCCC(=O)N/N=C/c1c(O)n(CCC2=CCCCC2)c(=O)[nH]c1=O |  | 18.4 µM (active) |
| Cc1ccc(NC(=O)CN(C)CC(=O)Nc2cccc(F)c2)cc1[N+](=O)[O-] |  | 11.6 µM (active) |
| O=C1N=c2ccccc2=C/C1=C\c1c(O)[nH]c(=S)[nH]c1=O | -14.9 |  |
| CC=C(C)C(=O)OC1CCN2CC=C(COC(=O)C(O)(C(C)OC)C(C)(C)O)C12 (stereo not given) | -9.73 |  |
| COc1ccc2c(c1)[C@]13CCCCC1C(C2)N(C)CC3 (stereo not given in full) | -3.89 |  |
| COC1C(O)C(C)OC(OC2CCC3(C=O)C(CCC4C3CCC3(C)C(C5=CC(=O)OC5)CCC43O)C2)C1O (stereo not given) |  | 0.0231 µM (active) |
| C[C@]12CC[C@H](O)C[C@H]1CC[C@@H]1C2CC[C@]2(C)[C@@H](C3=CC(=O)OC3)[C@@H](O)C[C@]12O (stereo not given in full) |  | 1.84 µM (active) |
| CC1CC=CCC12C(=O)NC(=S)NC2=O (stereo not given) | 13.2 |  |
| Cc1ccc(C(C)C)c(OCC(=O)N2CCN(CC(=O)N3CCOCC3)CC2)c1 | 8.39 |  |
| CCN(CC)C(=O)Oc1ccc(NC(=O)N2CCOCC2)cc1 | -7.97 |  |
| COc1cccc(C(=O)Nc2ccc(-c3cc(C(F)(F)F)nn3-c3ccccc3)cc2)c1 |  | 14.6 µM (active) |
| CN1CCc2cc3c(cc2[C@H]1[C@@H]1OC(=O)c2c1ccc1c2OCO1)OCO3 | 6.77 |  |
| CC/C(=N\NC(=O)c1ccccc1O)c1c(O)n(Cc2ccccc2)c(=O)[nH]c1=O | 8.94 |  |
| O=C(Nc1cccc(OC(=O)N2CCCCC2)c1)N1CCOCC1 |  | 16.4 µM (active) |
| CC(=O)C1(O)CCC2C3CCC4=C(Cl)C(=O)CCC4(C)C3CCC21C (stereo not given) | -13.3 |  |
| CCC(=O)OC(Cc1ccccc1)(c1ccccc1)C(C)CN(C)C (stereo not given) | -0.661 |  |
| CCN1C(=O)NC(=O)C2(CCCC2)C1=O | -20.2 |  |
| Oc1ccc2c3c1OC1[C@H](O)CC[C@@]4(O)[C@@H](C2)N(CC2CC2)CC[C@]314 (stereo not given in full) |  | inactive |
| COc1ccc(C2NCc3ccc4c(c3-n3cccc32)OCO4)cc1OC (stereo not given) | -14.8 |  |
| O=c1[nH]c(CN2CC=C(c3ccccc3)CC2)nc2scc(-c3cccs3)c12 | 0.416 |  |
